Hits are enriched below; roughly 8% of the tested compounds scored in any of these assays.
Lassa entry inh – Lassa virus entry inhibition; Lassa virus pseudotype entry inhibition, cell reporter; 300,000 tested, 1.2% active; AID 540256; Potency, µM (highest dose often 37.9 µM), for the others: top-dose activity change, negative = inhibition, usual class: inhibitors; calls by dose curve; tested in HEK293 cells; note: potency is the fitted concentration of half-maximal effect; % is set by controls: 0 for no effect and ±100 for the full control effect; nearly all actives have a fitted effect of over 50% in size
MARV entry inh – Marburg virus entry inhibition; 300,000 tested, 1.8% active; Potency, µM (highest dose often 37.8 µM), for inactives: at the top dose activity change, negative = inhibition, actives largely listed as inhibitors; Marburg virus pseudotyped entry inhibition, cell reporter; calls by dose curve; tested in HEK293 cells; note: potency is the fitted concentration of half-maximal effect; % is set by controls: 0 for no effect and ±100 for the full control effect
HCV inh – HCV inhibition. Huh7.5.1 HCVcc-Cre infection, luciferase reporter, 44 h. Potency, µM (doses to about 41.8 µM), for the others: at the top dose activity change, negative = inhibition, actives largely listed as inhibitors. 340,000 tested, 3.4% active. AID 651820; active = well fitted inhibition curve with a large enough effect; inconclusive = small, poorly fitted or top-dose-only effect, or another doubt; inactive = no such curve, though single readings can be large or run the other way; note: potency is the fitted concentration of half-maximal effect; % is set by controls: 0 for no effect and ±100 for the full control effect
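Reporter virus HCVcc-Cre (~0.5 moi) infects cells exposed to compound; seeding density 1,000 cells/well with 4 h settling beforehand. Luminescence, 15 sec read, taken 44 h post-infection following a 15 min RT substrate incubation.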
FMDV inh – blocks foot and mouth disease virus. FMDV antiviral cell-based qHTS. Potency, µM (titrated, usually from 57.9 µM), for inactives: at the highest dose activity change, negative = inhibition, usual class: inhibitors. 410,000 tested, 1.2% active; calls by dose curve; tested in HEK293T cells; note: read-out not given here; potency is the fitted concentration of half-maximal effect; % is set by controls: 0 for no effect and ±100 for the full control effect; nearly all actives have a fitted effect of over 45% in size
HCMV antiviral – inhibitors of human cytomegalovirus. HFF cells, HCMV-luciferase reporter, 72 h; active compounds read low. activity change, negative = inhibition, % at 57.5 µM. 410,000 tested, 4.5% active; in the data active = activity change below about -60%; inconclusive = no clear call, values can overlap the other calls; inactive = above about -39%; note: % is set by controls: 0 for no effect and ±100 for the full control effect
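Steps: HFFs plated, 16 h 37C; compounds added; HCMV-luciferase added to MOI 1 PFU/cell; 72 h 37C; OneGlo reagent, 5 min room temperature; luminescence read, normalized to controls.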
SARS PLP yeast – inhibitors of SARS-CoV papain-like protease in yeast; Potency, µM (highest dose often 32.9 µM), for the others: at the highest dose activity, positive = growth rescue, usual class: activators; S. cerevisiae expressing SARS-CoV PLpro, growth rescue; 330,000 tested, 0.19% active; calls by dose curve; note: potency is the fitted concentration of half-maximal effect; 0% is about no effect; nearly all actives have a fitted effect of over 55% in size
* marks the source's active call; other numbers are inactive results; ! = repeats disagree; [ ] = another dose, or the depositor's remark.

Screening CN(C)S(=O)(=O)c1ccc(C(=O)Nc2ccc(S(=O)(=O)NC3=NCCCCC3)cc2)cc1 returned Lassa entry inh -16%, MARV entry inh -6%[46.1 µM], HCV inh -10%, FMDV inh -15%, HCMV antiviral -10 and SARS PLP yeast 11%.
`O=C(CSc1nc2ccc([N+](=O)[O-])cc2[nH]1)NC1CCCCCC1` gave Lassa entry inh -24%, MARV entry inh inconclusive, HCV inh 14µM*, FMDV inh 5.6µM*, HCMV antiviral 13 and SARS PLP yeast -22%.
`COc1ccc(CNC(=O)C2CCCN(c3nnc(C)c4c(C)n(-c5ccc(C)cc5)nc34)C2)cc1` (stereo not drawn) gave Lassa entry inh -2%[46.1 µM], FMDV inh -5% and HCMV antiviral -24.
Screening Cc1cccc(CN2C[C@]34CC[C@@H](C[C@@H]3S2(=O)=O)O4)c1 returned HCV inh 7.1µM*, FMDV inh -9%, HCMV antiviral 19 and SARS PLP yeast 4%.
For COc1ccccc1N1CCN(C(=O)c2cc(C(C)(C)C)oc2C)CC1 the results were Lassa entry inh -29%[46.1 µM], MARV entry inh 10µM*, HCV inh -12%, FMDV inh -16%, HCMV antiviral inconclusive and SARS PLP yeast -1%.
Screening Nc1nc(N)c2cc(CNc3ccc(Cl)c(Cl)c3)ccc2n1 returned FMDV inh 35µM* and HCMV antiviral -69*.
CC1CCCN(c2ccc(C(=O)Nc3ccc4c(c3)OCO4)cc2[N+](=O)[O-])C1 (stereo not drawn) was read as Lassa entry inh inconclusive, MARV entry inh inconclusive, HCV inh inconclusive, FMDV inh inconclusive, HCMV antiviral inconclusive and SARS PLP yeast -8%.
Screening COc1ccc(CNC(=O)c2cc3cc(C)ccc3n2C)cc1 returned Lassa entry inh inconclusive, MARV entry inh inconclusive, FMDV inh 5% and HCMV antiviral -79*.
COC1=CC(=O)C=C(OC)C1=O was read as HCV inh -94%, FMDV inh 28µM*! and HCMV antiviral 52.
Screening CCc1ccc(NC(=O)C2CCCN(S(=O)(=O)c3c(C)noc3/C=C/N(C)C)C2)cc1 (stereo not drawn) returned Lassa entry inh 9%[46.1 µM], MARV entry inh -5%[46.1 µM], FMDV inh 0% and HCMV antiviral 15.
CCN1CCCC1CN(Cc1cc2ccc(C)cc2[nH]c1=O)C(=S)Nc1ccc(OC)cc1 (stereo not drawn) was read as Lassa entry inh inconclusive, MARV entry inh 5%, HCV inh -20%, FMDV inh -16%, HCMV antiviral inconclusive and SARS PLP yeast -17%.
Screening Cc1cc(C)c(S(=O)(=O)Nc2cccc(-c3cn4ccccc4n3)c2)c(C)c1 returned Lassa entry inh inconclusive, FMDV inh 42% and HCMV antiviral -87*.
Cc1cnc(SCC2CCCO2)nc1C1CCCN(C(=O)C2=NNC(=O)CC2)C1 (stereo not drawn) was read as FMDV inh -4%.
`C=CCOc1cccc(CNc2ccc3[nH]c(=O)[nH]c3c2)c1` gave Lassa entry inh inconclusive, MARV entry inh inconclusive, HCV inh 11µM*, FMDV inh inconclusive, HCMV antiviral -22 and SARS PLP yeast -1%.
Screening CC(C)(C)OC(=O)NNC1CC(=O)N(c2ccccc2F)C1=O (stereo not drawn) returned Lassa entry inh 12%, MARV entry inh 5%, HCV inh 3%, FMDV inh -21%, HCMV antiviral -71* and SARS PLP yeast 1%.
`CCOC(=O)c1c(NC(=O)CSc2nnc(-c3ccc(Cl)cc3)o2)sc2c1CCC2` gave Lassa entry inh 24%, MARV entry inh 13%[46.1 µM], HCV inh 3%, FMDV inh 1% and HCMV antiviral -38.
Screening CC(=O)c1cccc(NC(=O)CC(c2ccc(C)cc2)N2Cc3ccccc3C2=O)c1 (stereo not drawn) returned Lassa entry inh -19%[46.1 µM], FMDV inh 26% and HCMV antiviral -2.
Screening Cc1cc(C)cc(NC(=O)c2cc(C)nc3c2c(C)nn3-c2ccccc2)c1 returned Lassa entry inh inconclusive, FMDV inh -2% and HCMV antiviral -29.
`Oc1cccc(Nc2nc(-c3ccccc3)nc3ccccc23)c1` gave Lassa entry inh inconclusive, MARV entry inh inconclusive, HCV inh 3.5µM*, FMDV inh inconclusive, HCMV antiviral inconclusive and SARS PLP yeast -8%.
CC(=O)Nc1ccc(NC(=O)c2nc(S(=O)(=O)Cc3cccc(C)c3)ncc2Cl)cc1 was read as Lassa entry inh inconclusive, MARV entry inh -13%[46.1 µM], HCV inh inconclusive, FMDV inh 20µM*, HCMV antiviral -101* and SARS PLP yeast 2%.
COc1ccc(C(=O)Nc2ccc3nc(C)sc3c2)cc1S(=O)(=O)N1CCOCC1 was read as FMDV inh 0% and HCMV antiviral -21.
For COc1ccccc1N1CCN(S(=O)(=O)c2c(C)sc3ncn(CC(=O)Nc4ccc(C(C)C)cc4)c(=O)c23)CC1 the results were Lassa entry inh 1%[46.1 µM], MARV entry inh -1%[46.1 µM], FMDV inh -7% and HCMV antiviral 19.
For O=c1c2ccccc2nc2n1C(CSCc1ccc(Cl)cc1Cl)CS2 (stereo not drawn) the results were Lassa entry inh -26%, MARV entry inh inconclusive, HCV inh -4%, FMDV inh 18µM*, HCMV antiviral -31 and SARS PLP yeast 3%.
For Cc1cc(C)c2sc(N(CCCN(C)C)C(=O)c3ccc(S(=O)(=O)N(C)Cc4ccccc4)cc3)nc2c1 the results were Lassa entry inh inconclusive, MARV entry inh inconclusive, HCV inh inconclusive, FMDV inh inconclusive, HCMV antiviral -27 and SARS PLP yeast -1%.
COc1ccc(C(=O)c2c(C(F)(F)F)oc3c2C(=O)c2ccccc2C3=O)cc1OC was read as Lassa entry inh 2.5µM*, MARV entry inh 2.8µM*, HCV inh inconclusive, FMDV inh 10µM*, HCMV antiviral -103* and SARS PLP yeast -29%.
Screening Cc1cc(C)n(-c2nc3cc(Cl)ccc3nc2Nc2ccc(CC(=O)O)cc2)n1 returned Lassa entry inh -5%[46.1 µM], MARV entry inh 4%[46.1 µM], FMDV inh -18% and HCMV antiviral 2.
`CCN(CC)S(=O)(=O)c1ccc(N2CCOCC2)c(NC(=O)c2cccc3ccccc23)c1` gave Lassa entry inh inconclusive, MARV entry inh -29%, HCV inh 3%, FMDV inh 0%, HCMV antiviral -23 and SARS PLP yeast -15%.
`CCc1ccc(C(=O)CSc2nc(-c3ccccc3)nc3c2CCCC3)cc1` gave Lassa entry inh 12%[46.1 µM], MARV entry inh inconclusive, FMDV inh -13% and HCMV antiviral 12.
